Among the data in PubChem BioAssay (NCI) are growth values, retold here.

Molecules are shown by their SMILES. The panel holds about 83,000 compounds, 20% with a hit somewhere; the sample as a whole holds those more often.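 For each line, cells grew in 96-well plates with the test compound present at a single concentration for 48 hours.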 Unmarked numbers belong to inactive results. Active and inactive are the calls of the source. Rule for the calls: active = growth percent below 10; inactive = the rest.

Assay in all cases: NCI-60 one-dose screen, 48 h (100 = growth as untreated, 0 = no growth, -100 = all killed)
Holding throughout (details): 10 µM

Experiment [1] concerns T-47D breast.
Experiment [2] has as its system BT-549 breast.
Experiment [3] relates to MDA-MB-435 melanoma.
Experiment [4] relates to SW-620 colon.
In experiment [5] the test system is MCF7 breast.
Experiment [6] relates to HCT-116 colon.
The subject of experiment [7] is HCC-2998 colon.
Experiment [8] relates to KM12 colon.

Turning to `Cc1ccc(-c2c3c(N)nc(-c4cccnc4)nc3nc3c2c(C)nn3-c2ccccc2)cc1`, the growth is 81.8% in experiment [1]; 100% in experiment [2]; 82.7% in experiment [3]; 102% in experiment [4]; 87.7% in experiment [5]; 81.1% in experiment [6]. Moreover, the growth in experiment [7] was 103%; in experiment [8], 97.1%.

Take `CCCCCC(=O)O[C@]1(C(C)=O)CCC2C3CCC4=CC(=O)CC[C@]4(C)C3CC[C@@]21C` (stereo not given in full): the growth in experiment [1] is 28.6%; in experiment [2], 31.1%; in experiment [3], 28.4%; in experiment [4] it was 29.5%; in experiment [5], 13.4%; in experiment [6] it was 11.5%. The growth in experiment [7] is 26.2%; in experiment [8], 28.7%.

For the compound `CCCCN(CCCC)C(=O)[C@H](CC)[C@@H]1CC[C@@H](C)[C@@H]([C@H](C)[C@@H](O)[C@@H](C)C(=O)[C@H](CC)C2O[C@]3(C=CC(=O)[C@]4(CC[C@@](C)([C@H]5CC[C@](O)(CC)[C@H](C)O5)O4)O3)[C@H](C)C[C@@H]2C)O1` (stereo not given in full), the growth was 20.7% in experiment [1]; 62.7% in experiment [2]; 44.6% in experiment [3]; 25.7% in experiment [4]; 16.2% in experiment [5]; 19% in experiment [6]. Moreover, the growth in experiment [7] was 39%; in experiment [8], 55.6%.

In the case of `O=C(NCCCNS(=O)(=O)c1ccc(Cl)cc1)Nc1ccc(-n2cc(-c3ccncc3)c(-c3ccc(Cl)c(O)c3)n2)cc1`, the growth is 22.2% in experiment [1]; 26.6% in experiment [2]; 28.4% in experiment [3]; 50.3% in experiment [4]; 13.8% in experiment [5]; 16.2% in experiment [6]. The results for the growth in experiment [7] and in experiment [8] were 57.9% and 28.6%, respectively.

In the case of `Cc1ccc(/C=C2/C(=O)N(C)c3ccc(S(=O)(=O)Nc4ccc(C(C)(C)C)cc4)cc32)s1`, the growth in experiment [1] is 80.5%; in experiment [2], 97.1%; in experiment [3], 83.1%; in experiment [4], 96.7%; in experiment [5], 72.4%; in experiment [6], 55.4%. In addition, the values for the growth in experiment [7] and in experiment [8] were 87.8% and 82.4%, respectively.

For the compound `COc1ccc(/C=C2\CCCC3=C2NC(N)=NC3c2ccc(OC)cc2)cc1` (stereo not given), the growth in experiment [1] is 104%; in experiment [2], 112%; in experiment [3], 90.2%; in experiment [4], 95.8%; in experiment [5], 72.3%; in experiment [6], 78.6%. In addition, the growth in experiment [7] is 116%; in experiment [8], 87.2%.

Take `NC(=O)c1cccc(-n2ccc3cc(NC(=O)Nc4ccc(Cl)c(C(F)(F)F)c4)ccc32)n1`: the growth was 68.5% in experiment [1]; 69.8% in experiment [2]; 74.9% in experiment [3]; 111% in experiment [4]; 43.8% in experiment [5]; 67% in experiment [6]. The growth is 96.3% in experiment [7] and 64.4% in experiment [8].

Consider `COc1ccc(-c2nn(-c3cccc(Cl)c3)cc2-c2cc(-c3ccccc3)[nH]c(=O)c2C#N)cc1`, for which the growth in experiment [1] was 27.6%; in experiment [2], 3.07% (active); in experiment [3], 81.5%; in experiment [4], 67.7%; in experiment [5] it was 52.9%; in experiment [6] it was 15.6%. Moreover, the growth in experiment [7] was 49.9%; in experiment [8], 69.8%.

For `CCOC(=O)c1cc(C(=O)c2ccc(OC)c(OC)c2)n2c1ccc1ccc3cccnc3c12`, the growth was 47.5% in experiment [1]; 33% in experiment [2]; -25.6% (active) in experiment [3]; 12.8% in experiment [4]; 21.8% in experiment [5]; 27.2% in experiment [6]. Moreover, the growth was 65.7% in experiment [7] and 28.8% in experiment [8].

In the case of `O=C1c2c(c3c4ccccc4n(CCCCCCN4CCOCC4)c3c3[nH]c4ccccc4c23)C(=O)N1O`, the growth in experiment [1] was 79.9%; in experiment [2], 91.9%; in experiment [3], 56.4%; in experiment [4], 4.79% (active); in experiment [5], 6.49% (active); in experiment [6], -16% (active). Besides, the growth in experiment [7] was 87.8%; in experiment [8] it was 78%.

In the case of `C=C/C(C)=C/C[C@]1(C)[C@H](C)[C@@H](OC(=O)CCC)[C@H](O)[C@@]23C(=C[C@H](OC)C[C@@H]12)[C@@H](OC(=O)CCC)O[C@H]3OC(C)=O`, the growth in experiment [1] was -40% (active); in experiment [2] it was -48.3% (active); in experiment [3], -70.3% (active); in experiment [4], -61.1% (active); in experiment [5], 9.34% (active); in experiment [6] it was -70.3% (active). In addition, the values for the growth in experiment [7] and in experiment [8] were -80.7% (active) and 8.41% (active), respectively.

As to `S=c1cnc2ccccc2[nH]1`, the growth was 81.9% in experiment [1]; 103% in experiment [2]; 101% in experiment [3]; 91% in experiment [4]; 72.9% in experiment [5]; 88.3% in experiment [6]. The growth in experiment [7] is 67.6%; in experiment [8], 93.9%.

Consider `COc1ccc(CCN2CCC(Nc3nc4ccccc4n3Cc3ccc(F)cc3)CC2)cc1`, for which the growth is -3.86% (active) in experiment [1]; 31.9% in experiment [2]; -91.7% (active) in experiment [3]; -54.8% (active) in experiment [4]; -53.6% (active) in experiment [5]; -39.4% (active) in experiment [6]. Also, the growth in experiment [7] was -84.6% (active); in experiment [8], 17.7%.

Take `COc1ccc(-c2cc(-c3ccc(OC)c(OC)c3)nc(SCCCC(=O)NO)n2)cc1`: the growth in experiment [1] was 4.26% (active); in experiment [2], 8.08% (active); in experiment [3] it was 1.23% (active); in experiment [4], 2.56% (active); in experiment [5], -22% (active); in experiment [6], 0.272% (active). Further, the growth is -15.7% (active) in experiment [7] and 15.7% in experiment [8].

As for `O=S(=O)(Oc1ccc(-c2ccc3sccc3c2)cc1)c1ccccc1`, the growth in experiment [1] was 102%; in experiment [2], 101%; in experiment [3], 97.5%; in experiment [4], 100%; in experiment [5] it was 77.5%; in experiment [6], 105%. In addition, the figures for the growth in experiment [7] and in experiment [8] were 93.4% and 110%, respectively.
